Records with an inconclusive call do not appear. Unmarked numbers belong to inactive results. Activity calls are given as the source filed them. Calls come from the whole dose curve; as a rule, active = well fitted curve in the direction sought with a large enough effect; inconclusive = small, poorly fitted or top-dose-only effect, or another doubt; inactive = no such curve, though single readings can be large; an effect the other way counts as inactive or inconclusive.
Assays:
[1] = molecular target: Aldehyde dehydrogenase, mitochondrial (Homo sapiens) (UniProt P05091); assay: qHTS for Inhibitors of the Aldehyde Dehydrogenase Family (ALDH2) Primary screen (AID 2061308);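 note: plate controls were vehicle for no effect and reference inhibitor for full effect; nearly all actives have a fitted effect of over 55% in size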
[2] = molecular target: Retinaldehyde dehydrogenase 3 (Homo sapiens) (UniProt P47895); assay: qHTS for Inhibitors of the Aldehyde Dehydrogenase Family (ALDH1A3) Primary screen (AID 2061315);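 note: plate controls were DMSO vehicle for no effect and reference inhibitor for full effect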
[3] = BET inhibitor-based combinations targeting novel dependencies in MECOM-rearranged (r) AML: SET-2 cell line (AID 2202231); details: SET-2 AML cells viability, CellTiter-Glo luminescence, 48 h; viability: stronger effect = lower value, concentration not given here; note: nearly all actives have a fitted effect of over 35% in size; note: potency is the fitted concentration of half-maximal effect;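 for viability: plate controls were DMSO treated cells for no effect and wells without cells for full effect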
How it was run: (§1)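 500 cells/well; 11-pt dose curve; 48 h, standard incubator; CellTiter-Glo luminescence after 15 min RT; DMSO/empty-well normalization; AUC plus Z-AUC (mean-centered within each line).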

[4] = BET inhibitor-based combinations targeting novel dependencies in MECOM-rearranged (r) AML: OCI-AML3 cell line (AID 2202232); details: Potency: OCI-AML3 viability; note: nearly all actives have a fitted effect of over 35% in size; note: potency is the fitted concentration of half-maximal effect
How it was run: as §1

[5] = BET inhibitor-based combinations targeting novel dependencies in MECOM-rearranged (r) AML: HNT-34 cell line (AID 2202234); note: nearly all actives have a fitted effect of over 35% in size; note: potency is the fitted concentration of half-maximal effect
How it was run: (§2)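 Cells were plated at 500 per well and exposed to each drug across an 11-point dose range for 48 hr at standard incubator conditions. Viability was read by CellTiter-Glo luminescence, and activity was expressed as AUC and per-cell-line Z-transformed AUC.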

[6] = BET inhibitor-based combinations targeting novel dependencies in MECOM-rearranged (r) AML: UCSD-AML1 cell line (AID 2202235); note: nearly all actives have a fitted effect of over 40% in size; note: potency is the fitted concentration of half-maximal effect
How it was run: as §2

[7] = BET inhibitor-based combinations targeting novel dependencies in MECOM-rearranged (r) AML: AML-191 cell line (AID 2202236; note: nearly all actives have a fitted effect of over 35% in size; note: potency is the fitted concentration of half-maximal effect)
How it was run: as §1

[8] = BET inhibitor-based combinations targeting novel dependencies in MECOM-rearranged (r) AML: MV-4-11 cell line (AID 2202233); note: potency is the fitted concentration of half-maximal effect; nearly all actives have a fitted effect of over 45% in size
How it was run: as §2

[9] = BET inhibitor-based combinations targeting novel dependencies in MECOM-rearranged (r) AML: AML-194 cell line (AID 2202237; note: nearly all actives have a fitted effect of over 40% in size; note: potency is the fitted concentration of half-maximal effect)
How it was run: as §1

COc1cccc(Nc2ncnn3ccc(CN4CC[C@@H](N)[C@H](O)C4)c23)c1
Potency [1]: inactive
Potency [2]: inactive
viability [3]: 90.8%
Potency [4]: 14.8 µM (active)
Potency [5]: 1.32 µM (active)
Potency [6]: 4.17 µM (active)
Potency [7]: 4.68 µM (active)

Cc1cc(CN2CCN(c3c(Br)cnc4nc(-c5ccc(N6CCN(C)CC6)cc5)[nH]c34)CC2)no1
Potency [1]: inactive
Potency [2]: inactive
Potency [3]: 9.34 µM (active)
Potency [4]: 8.33 µM (active)
Potency [8]: 0.332 µM (active)
Potency [5]: 1.48 µM (active)
Potency [6]: 2.63 µM (active)
Potency [7]: 5.25 µM (active)
Potency [9]: 4.17 µM (active)

COc1ccc(OC)c(-c2nnc3ccc(-c4ccc(OC)c(O[C@@H]5CCOC5)c4)nn23)c1
Potency [1]: inactive
Potency [2]: inactive
Potency [4]: 4.17 µM (active)
Potency [8]: 5.25 µM (active)
Potency [5]: 1.05 µM (active)
Potency [7]: 2.35 µM (active)
Potency [9]: 2.35 µM (active)

C#Cc1cccc(Nc2ncnc3cc(OCCOC)c(OCCOC)cc23)c1
Potency [1]: inactive
Potency [2]: inactive
Potency [8]: 5.9 µM (active)
Potency [5]: 5.25 µM (active)

C[C@@H]1CCNC(=O)c2cc3ccc(C(=O)Nc4nc5ccccc5n4CCCN(C)C)cc3n21
Potency [1]: inactive
Potency [2]: inactive
Potency [4]: 6.61 µM (active)
Potency [8]: 0.59 µM (active)
Potency [5]: 16.6 µM (active)

CC(=O)O[C@H]1C(=O)[C@@]2(C)C([C@H](OC(=O)c3ccccc3)[C@]3(O)C[C@H](OC(=O)[C@H](O)[C@@H](NC(=O)c4ccccc4)c4ccccc4)C(C)=C1C3(C)C)[C@]1(OC(C)=O)CO[C@@H]1C[C@@H]2O (stereo not given in full)
Potency [1]: inactive
Potency [2]: inactive
Potency [3]: 0.148 µM (active)
Potency [4]: 0.0059 µM (active)
Potency [5]: 0.0042 µM (active)
Potency [7]: 0.0209 µM (active)

C[C@@H]1CCN(C(=O)CC#N)C[C@@H]1N(C)c1ncnc2[nH]ccc12
Potency [1]: inactive
Potency [2]: inactive
Potency [3]: 1.48 µM (active)
Potency [6]: 0.059 µM (active)

CCn1c(=O)c(-c2ccc(-c3cncs3)cc2Cl)cc2cnc(Nc3ccc(N4CCN(C)CC4)cc3)nc21
Potency [1]: inactive
Potency [2]: inactive
viability [3]: 104%
Potency [8]: 1.86 µM (active)

Cn1c(NC[C@@H](N)Cc2ccccc2)nc(-c2ccncc2)c(-c2ccc3ccccc3c2)c1=O
Potency [1]: inactive
Potency [2]: inactive
Potency [4]: 20.9 µM (active)
Potency [8]: 20.9 µM (active)
Potency [5]: 26.3 µM (active)
Potency [9]: 26.3 µM (active)

CNS(=O)(=O)c1ccc2c(c1)/C(=C/c1[nH]c3c(c1CCCN1CCN(C)CC1)CCCC3)C(=O)N2
Potency [1]: inactive
Potency [2]: inactive
Potency [3]: 18.6 µM (active)
Potency [8]: 1.18 µM (active)
Potency [5]: 20.9 µM (active)
Potency [9]: 13.2 µM (active)

Cc1nc(-c2cn3c(n2)-c2ccc(-c4cnn(C(C)(C)C(N)=O)c4)cc2OCC3)n(C(C)C)n1
Potency [1]: inactive
Potency [2]: inactive
Potency [3]: 23.5 µM (active)
Potency [8]: 5.25 µM (active)
Potency [5]: 16.6 µM (active)
Potency [6]: 0.209 µM (active)

C=CC(=O)N1CCC[C@@H](n2nc(-c3ccc(Oc4ccccc4)cc3)c3c(N)ncnc32)C1
Potency [1]: inactive
Potency [2]: inactive
Potency [4]: inactive
Potency [5]: 5.9 µM (active)

COc1cc(Oc2ccnc3cc(OC)c(OC)cc23)ccc1NC(=O)NC(C)c1nccs1 (stereo not given)
Potency [1]: inactive
Potency [2]: inactive
Potency [3]: 10.5 µM (active)
Potency [4]: 10.5 µM (active)
Potency [5]: 13.2 µM (active)
Potency [6]: inactive
Potency [9]: 13.2 µM (active)

O=C(O)c1ccc(CN2CCC(CN[C@@H]3C[C@H]3c3ccccc3)CC2)cc1
Potency [1]: inactive
Potency [2]: inactive
Potency [3]: 0.186 µM (active)
Potency [5]: inactive
Potency [6]: 0.209 µM (active)
Potency [7]: inactive
Potency [9]: inactive

Cc1onc(-c2ccc(F)cc2)c1COc1ccc(C(=O)N2CCS(=O)(=O)CC2)cn1
Potency [1]: inactive
Potency [2]: inactive
viability [3]: 112%
Potency [4]: inactive
Potency [5]: inactive
Potency [7]: inactive
Potency [9]: inactive

Cc1[nH]c(/C=C2\C(=O)Nc3ccc(F)cc32)c(C)c1C(=O)NC[C@H](O)CN1CCOCC1
Potency [1]: inactive
Potency [2]: inactive
Potency [4]: 5.25 µM (active)
Potency [8]: 0.0742 µM (active)
Potency [5]: 3.72 µM (active)
Potency [7]: 4.17 µM (active)
Potency [9]: 10.5 µM (active)

COc1cc2ncnc(Nc3ccc(O)c(Br)c3)c2cc1OC
Potency [1]: inactive
Potency [2]: inactive
Potency [8]: 1.48 µM (active)
Potency [5]: 5.25 µM (active)

C[C@@H]1CC(=O)Nc2cccc(-c3cnn(C(C)(C)C)c3)c2N1
Potency [1]: inactive
Potency [2]: inactive
Potency [4]: 18.6 µM (active)
Potency [8]: 16.6 µM (active)
Potency [6]: 14.8 µM (active)
Potency [7]: 16.6 µM (active)

C[C@H](CN(C)C)Oc1nc(Nc2cc3cccc(Cl)c3cn2)cnc1C#N
Potency [1]: inactive
Potency [2]: inactive
Potency [4]: 4.68 µM (active)
Potency [8]: 1.86 µM (active)

— PubChem BioAssay (NCATS)
